# Data taken from the supplement of paper PMC4466140.
# How the values were obtained:
# Assay in all cases: SPOT peptide array binding signal intensity (averaged, normalized) (arbitrary units (background-subtracted, floor 0; scale differs between SH3 domains)); higher = stronger binding of the SH3 domain to the peptide
# AgAbp1 = target: AgAbp1
# In short: (§1)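 SH3 domains from four yeast species were expressed as GST fusions in E. coli BL21(DE3) and purified on glutathione Sepharose. Each was incubated at 10 μg/ml overnight at 4°C in TBS-based blocking buffer on cellulose membranes bearing synthetic 15-mer peptides, in which serines replaced cysteines. Bound protein was detected with anti-GST antibody, an HRP anti-mouse secondary and luminol, then imaged and quantified with Genespotter. The binding signal is the normalized, background-subtracted spot intensity averaged over replicates, in arbitrary units that are not the same from one domain to another.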
# AgBbc1 = target: AgBbc1
# In short: as §1
# AgBem1-D1 = target: AgBem1-D1
# In short: as §1
# AgBzz1-D1 = target: AgBzz1-D1
# In short: as §1
# AgBzz1-D2 = target: AgBzz1-D2
# In short: as §1
# AgCyk3 = target: AgCyk3
# In short: as §1
# AgFus1 = target: AgFus1
# In short: as §1
# AgHof1 = target: AgHof1
# In short: as §1
# AgHse1 = target: AgHse1
# In short: as §1
# AgLsb1 = target: AgLsb1
# In short: as §1
# AgLsb4 = target: AgLsb4
# In short: as §1
# AgMyo5 = target: AgMyo5
# In short: as §1
# AgNbp2 = target: AgNbp2
# In short: as §1
# AgRvs167 = target: AgRvs167
# In short: as §1
# AgSho1 = target: AgSho1
# In short: as §1
# AgSla1-D1-D2 = target: AgSla1-D1-D2
# In short: as §1
# AgSla1-D3 = target: AgSla1-D3
# In short: as §1
# CaAbp1-D1 = target: CaAbp1-D1
# In short: as §1
# CaAbp1-D2 = target: CaAbp1-D2
# In short: as §1
# CaBbc1 = target: CaBbc1
# In short: as §1
# CaBem1-D1 = target: CaBem1-D1
# In short: as §1
# CaBzz1-D1 = target: CaBzz1-D1
# In short: as §1
# CaBzz1-D2 = target: CaBzz1-D2
# In short: as §1
# CaCyk3 = target: CaCyk3
# In short: as §1
# CaFus1 = target: CaFus1
# In short: as §1
# CaHof1 = target: CaHof1
# In short: as §1
# CaHse1 = target: CaHse1
# In short: as §1
# CaLsb1 = target: CaLsb1
# In short: as §1
# CaLsb4 = target: CaLsb4
# In short: as §1
# CaMyo5 = target: CaMyo5
# In short: as §1
# CaNbp2 = target: CaNbp2
# In short: as §1
# CaRvs167 = target: CaRvs167
# In short: as §1
# CaRvs167-3 = target: CaRvs167-3
# In short: as §1
# CaSho1 = target: CaSho1
# In short: as §1
# CaSla1-D1-D2 = target: CaSla1-D1-D2
# In short: as §1
# CaSla1-D3 = target: CaSla1-D3
# In short: as §1
# ScAbp1 = target: ScAbp1
# In short: as §1
# ScBbc1 = target: ScBbc1
# In short: as §1
# ScBem1-D1 = target: ScBem1-D1
# In short: as §1
# ScBzz1-D1 = target: ScBzz1-D1
# In short: as §1
# ScBzz1-D2 = target: ScBzz1-D2
# In short: as §1
# ScCyk3 = target: ScCyk3
# In short: as §1
# ScFus1 = target: ScFus1
# In short: as §1
# ScHof1 = target: ScHof1
# In short: as §1
# ScHse1 = target: ScHse1
# In short: as §1
# ScLsb1 = target: ScLsb1
# In short: as §1
# ScLsb2 = target: ScLsb2
# In short: as §1
# ScLsb3 = target: ScLsb3
# In short: as §1
# ScLsb4 = target: ScLsb4
# In short: as §1
# ScMyo3 = target: ScMyo3
# In short: as §1
# ScMyo5 = target: ScMyo5
# In short: as §1
# ScNbp2 = target: ScNbp2
# In short: as §1
# ScPex13 = target: ScPex13
# In short: as §1
# ScRvs167 = target: ScRvs167
# In short: as §1
# ScSho1 = target: ScSho1
# In short: as §1
# ScSla1-D1-D2 = target: ScSla1-D1-D2
# In short: as §1
# ScSla1-D3 = target: ScSla1-D3
# In short: as §1
# SpAbp1-D1 = target: SpAbp1-D1
# In short: as §1
# SpBbc1 = target: SpBbc1
# In short: as §1
# SpBzz1-D1 = target: SpBzz1-D1
# In short: as §1
# SpBzz1-D2 = target: SpBzz1-D2
# In short: as §1
# SpCyk3 = target: SpCyk3
# In short: as §1
# SpHof1 = target: SpHof1
# In short: as §1
# SpHof1-2 = target: SpHof1-2
# In short: as §1
# SpHof1-3 = target: SpHof1-3
# In short: as §1
# SpHse1 = target: SpHse1
# In short: as §1
# SpLsb1 = target: SpLsb1
# In short: as §1
# SpLsb4 = target: SpLsb4
# In short: as §1
# SpMyo1 = target: SpMyo1
# In short: as §1
# SpNbp2 = target: SpNbp2
# In short: as §1
# SpPex13 = target: SpPex13
# In short: as §1
# SpRvs167 = target: SpRvs167
# In short: as §1
# SpSla1-D1-D2 = target: SpSla1-D1-D2
# In short: as §1
# SpSla1-D3 = target: SpSla1-D3
# In short: as §1
binder,measurement,setting,value
STPQTMRQAPKRPDA,SPOT peptide array binding signal intensity,AgAbp1,≤ 0
same,SPOT peptide array binding signal intensity,AgBbc1,206
same,SPOT peptide array binding signal intensity,AgBem1-D1,540
same,SPOT peptide array binding signal intensity,AgBzz1-D1,10
same,SPOT peptide array binding signal intensity,AgBzz1-D2,20
same,SPOT peptide array binding signal intensity,AgCyk3,≤ 0
same,SPOT peptide array binding signal intensity,AgFus1,34.5
same,SPOT peptide array binding signal intensity,AgHof1,10.5
same,SPOT peptide array binding signal intensity,AgHse1,122
same,SPOT peptide array binding signal intensity,AgLsb1,6.5
same,SPOT peptide array binding signal intensity,AgLsb4,≤ 0
same,SPOT peptide array binding signal intensity,AgMyo5,6
same,SPOT peptide array binding signal intensity,AgNbp2,1030
same,SPOT peptide array binding signal intensity,AgRvs167,0.833
same,SPOT peptide array binding signal intensity,AgSho1,25
same,SPOT peptide array binding signal intensity,AgSla1-D1-D2,4
same,SPOT peptide array binding signal intensity,AgSla1-D3,0.5
same,SPOT peptide array binding signal intensity,CaAbp1-D1,≤ 0
same,SPOT peptide array binding signal intensity,CaAbp1-D2,13
same,SPOT peptide array binding signal intensity,CaBbc1,1170
same,SPOT peptide array binding signal intensity,CaBem1-D1,174
same,SPOT peptide array binding signal intensity,CaBzz1-D1,532
same,SPOT peptide array binding signal intensity,CaBzz1-D2,105
same,SPOT peptide array binding signal intensity,CaCyk3,29
same,SPOT peptide array binding signal intensity,CaFus1,202
same,SPOT peptide array binding signal intensity,CaHof1,≤ 0
same,SPOT peptide array binding signal intensity,CaHse1,83
same,SPOT peptide array binding signal intensity,CaLsb1,0.5
same,SPOT peptide array binding signal intensity,CaLsb4,283
same,SPOT peptide array binding signal intensity,CaMyo5,88
same,SPOT peptide array binding signal intensity,CaNbp2,653
same,SPOT peptide array binding signal intensity,CaRvs167,28.8
same,SPOT peptide array binding signal intensity,CaRvs167-3,1
same,SPOT peptide array binding signal intensity,CaSho1,100
same,SPOT peptide array binding signal intensity,CaSla1-D1-D2,198
same,SPOT peptide array binding signal intensity,CaSla1-D3,225
same,SPOT peptide array binding signal intensity,ScAbp1,2.5
same,SPOT peptide array binding signal intensity,ScBbc1,49.5
same,SPOT peptide array binding signal intensity,ScBem1-D1,8.5
same,SPOT peptide array binding signal intensity,ScBzz1-D1,3
same,SPOT peptide array binding signal intensity,ScBzz1-D2,26
same,SPOT peptide array binding signal intensity,ScCyk3,≤ 0
same,SPOT peptide array binding signal intensity,ScFus1,39
same,SPOT peptide array binding signal intensity,ScHof1,≤ 0
same,SPOT peptide array binding signal intensity,ScHse1,72
same,SPOT peptide array binding signal intensity,ScLsb1,5.5
same,SPOT peptide array binding signal intensity,ScLsb2,5
same,SPOT peptide array binding signal intensity,ScLsb3,300
same,SPOT peptide array binding signal intensity,ScLsb4,35
same,SPOT peptide array binding signal intensity,ScMyo3,196
same,SPOT peptide array binding signal intensity,ScMyo5,72.5
same,SPOT peptide array binding signal intensity,ScNbp2,2290
same,SPOT peptide array binding signal intensity,ScPex13,339
same,SPOT peptide array binding signal intensity,ScRvs167,39.7
same,SPOT peptide array binding signal intensity,ScSho1,171
same,SPOT peptide array binding signal intensity,ScSla1-D1-D2,736
same,SPOT peptide array binding signal intensity,ScSla1-D3,540
same,SPOT peptide array binding signal intensity,SpAbp1-D1,≤ 0
same,SPOT peptide array binding signal intensity,SpBbc1,5
same,SPOT peptide array binding signal intensity,SpBzz1-D1,116
TPTSGPPLLPPRNTM,SPOT peptide array binding signal intensity,CaNbp2,21
same,SPOT peptide array binding signal intensity,CaRvs167,2460
same,SPOT peptide array binding signal intensity,CaRvs167-3,≤ 0
same,SPOT peptide array binding signal intensity,CaSho1,5.5
same,SPOT peptide array binding signal intensity,CaSla1-D1-D2,185
same,SPOT peptide array binding signal intensity,CaSla1-D3,23.8
same,SPOT peptide array binding signal intensity,ScAbp1,≤ 0
same,SPOT peptide array binding signal intensity,ScBbc1,1
same,SPOT peptide array binding signal intensity,ScBem1-D1,≤ 0
same,SPOT peptide array binding signal intensity,ScBzz1-D1,3
same,SPOT peptide array binding signal intensity,ScBzz1-D2,≤ 0
same,SPOT peptide array binding signal intensity,ScCyk3,2
same,SPOT peptide array binding signal intensity,ScFus1,≤ 0
same,SPOT peptide array binding signal intensity,ScHof1,8
same,SPOT peptide array binding signal intensity,ScHse1,≤ 0
same,SPOT peptide array binding signal intensity,ScLsb1,1070
same,SPOT peptide array binding signal intensity,ScLsb2,65.5
same,SPOT peptide array binding signal intensity,ScLsb3,6040
same,SPOT peptide array binding signal intensity,ScLsb4,6540
same,SPOT peptide array binding signal intensity,ScMyo3,538
same,SPOT peptide array binding signal intensity,ScMyo5,80
same,SPOT peptide array binding signal intensity,ScNbp2,≤ 0
same,SPOT peptide array binding signal intensity,ScPex13,1680
same,SPOT peptide array binding signal intensity,ScRvs167,2570
same,SPOT peptide array binding signal intensity,ScSho1,1.5
same,SPOT peptide array binding signal intensity,ScSla1-D1-D2,268
same,SPOT peptide array binding signal intensity,ScSla1-D3,51.5
same,SPOT peptide array binding signal intensity,SpAbp1-D1,3
same,SPOT peptide array binding signal intensity,SpBbc1,≤ 0
same,SPOT peptide array binding signal intensity,SpBzz1-D1,176
same,SPOT peptide array binding signal intensity,SpBzz1-D2,1
same,SPOT peptide array binding signal intensity,SpCyk3,4.5
same,SPOT peptide array binding signal intensity,SpHof1,12.5
same,SPOT peptide array binding signal intensity,SpHof1-2,19
same,SPOT peptide array binding signal intensity,SpHof1-3,18.8
same,SPOT peptide array binding signal intensity,SpHse1,31.5
same,SPOT peptide array binding signal intensity,SpLsb1,1190
same,SPOT peptide array binding signal intensity,SpLsb4,6300
same,SPOT peptide array binding signal intensity,SpMyo1,156
same,SPOT peptide array binding signal intensity,SpNbp2,≤ 0
same,SPOT peptide array binding signal intensity,SpPex13,84.5
same,SPOT peptide array binding signal intensity,SpRvs167,2660
same,SPOT peptide array binding signal intensity,SpSla1-D1-D2,3
same,SPOT peptide array binding signal intensity,SpSla1-D3,4.5
